BoNT F protease – BoNT/F light chain protease inhibitors, primary screen, biochemical, flow cytometry, MLPCN library; Botulinum neurotoxin type F light chain protease (Clostridium botulinum); Multiplex microsphere protease cleavage assay; inhibition, % at 10 µM; actives 0.22% (n = 360,000); AID 588497, 2011; in the data active means inhibition above about 35%, passing the limit was not always enough; inconclusive means no clear call, values can overlap the other calls; further: plate controls were buffer without enzyme for full effect and enzyme alone for no effect
MazF activator – activators of E. coli MazEF toxin-antitoxin RNase, primary screen, biochemical, fluorescence, uHTS. FAM/BHQ RNA-DNA oligo cleavage fluorescence, 5 h. activation, % at 20 µM. Endoribonuclease toxin MazF (Escherichia coli (strain K12)), P0AE70. actives 0.32% (n = 350,000). AID 504720, 2011; in the data active means activation above about 50%
Bead autofluor – counter-screen for toxin protease inhibitors: compound fluorescence. compound autofluorescence counterscreen, microsphere flow cytometry; stronger effect = higher value. fluorescence intensity (concentration not given with the values). actives 3.1% (n = 360,000). AID 624483; in the data active means fluorescence intensity above about 16000; inconclusive means no clear call, values can overlap the other calls
PfHsp40 yeast – rescue of yeast from PfHsp40 toxicity, primary screen, S. cerevisiae, ATP luminescence; S. cerevisiae expressing PfHsp40, growth rescue; growth rescue, % at 12.5 µM; actives 0.68% (n = 340,000); AID 504582, 2011; in the data active means growth rescue above about 28%, passing the limit was not always enough; inconclusive means no clear call, values can overlap the other calls;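 further: yeast W303a lacking pdr1 and pdr3 grown in galactose medium; growth measured after three days at 30 °C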
BoNT-A LC inh2 – BoNT/A light chain protease inhibitors, primary screen, biochemical, flow cytometry, MLPCN library; inhibition, % at 10 µM; AID 588499, 2011; Botulinum neurotoxin type A light chain protease (Clostridium botulinum A str. ATCC 3502); actives 0.17% (n = 360,000); multiplex microsphere protease substrate cleavage; further: plate controls were buffer without enzyme for full effect and enzyme alone for no effect
Anthrax LF inh2 – Bacillus anthracis LF protease inhibitors, primary screen, biochemical, multiplex microsphere, MLPCN library. Lethal factor (Bacillus anthracis), P15917. multiplex microsphere protease cleavage assay. inhibition, % at 10 µM. actives 0.12% (n = 360,000). AID 588501, 2011; further: plate controls were buffer without enzyme for full effect and enzyme alone for no effect
The depositor's hits bear a star; ? = inconclusive; · = no result shown. In the library only some 4.3% were active in any assay of this set; here they are far more common. Unless noted, no stated cut-off is given here; in the data, active means inhibition above about 30%; inconclusive means no clear call, values can overlap the other calls; inactive means below that.

SMILES	BoNT F protease	MazF activator	Bead autofluor	PfHsp40 yeast	BoNT-A LC inh2	Anthrax LF inh2
CN(C(=O)CSc1nc2sc3c(c2c(=O)n1C)CCC3)C1CCS(=O)(=O)C1 (stereo not drawn)	3	3	3825	0	0	6
COC(=O)C1CN(C(=O)COc2ccc(Cl)cc2C)c2ccccc2O1 (stereo not drawn)	-10	2	3015	2	1	-3
COc1ccc([C@H]2C[C@@H](n3cc(-c4ccc(F)cc4)nn3)[C@H](O)CN2C(=O)c2cccs2)cc1	0	0	2873	·	0	-5
COc1ccccc1NC(=O)N1CCN(c2cc(-c3ccccc3)nc3ncnn23)CC1	0	2	22826*	3	?	-1
COc1ccc(CN(CC2CCC(C(=O)O)CC2)C(=S)Nc2cc(C)ccc2C)cc1 (stereo not drawn)	-4	8	4870	-1	-2	-8
O=C(CSc1nnc(Cc2cccs2)n1CCc1ccccc1)N1CCCc2ccccc21	1	2	23460*	2	0	-2
Cc1ccc(S(=O)(=O)N(C)C)cc1NC(=O)COC(=O)CSc1ccccc1	10	3	?	1	0	-6
O=[N+]([O-])c1ccc2c(c1)CO[C@@]21O[C@H](CCO)C[C@H](O)[C@H]1O	4	·	4558	·	0	0
CCOC(=O)C1(CC2CC2)CCN(S(=O)(=O)/C=C/c2ccccc2)CC1	-6	0	4331	3	0	-1
O=C(NC1CCCC1)C1CCCN(S(=O)(=O)c2ccc(-n3cnnn3)cc2)C1 (stereo not drawn)	3	0	4357	0	0	-5
CCOc1ccc(N2CC(C(=O)Nc3ccc(S(=O)(=O)N4CCOCC4)cc3)CC2=O)cc1 (stereo not drawn)	-1	8	23130*	?	?	1
CCOc1ccc(N=Cc2c(O)n(C(C)(C)C)c(=O)[nH]c2=O)cc1	-3	5	23346*	-1	0	-2
Cc1nc(C(F)(F)F)c(C(=O)NC(=O)Nc2ccc(OC(F)(F)F)cc2)s1	8	4	7646	-1	1	-2
CC1CCN(C(=O)CCc2nc3cc(S(=O)(=O)N(C)C)ccc3n2C)CC1	-4	10	20932*	0	?	1
OCC[C@H]1C[C@H](O)[C@@H](O)[C@@]2(Cc3ccccc3O2)O1	-2	6	3464	0	0	3
CCOC(=O)C1CCN(C(=S)Nc2cc(OC)c(OC)cc2C(=O)OC)CC1	1	5	20685*	-1	0	1
Cc1ccccc1-c1nnc2c3ccccc3c(C)nn12	0	12	2996	2	0	-2
CC(=O)Nc1nonc1-c1nc2ccccc2n1CCC#N	2	-4	8882	0	0	-6
CCOC(=O)c1c(C)n(CC(COC(C)=O)OC(C)=O)c2ccc(OC(C)=O)cc12 (stereo not drawn)	-8	4	16360*	0	0	-2
O=C(Nc1ccccc1Cl)c1cc(C2CCCN(C(=O)c3cccs3)C2)on1 (stereo not drawn)	-7	·	4079	·	0	1
CC(Oc1ccc(Br)cc1)C(=O)N(Cc1ccccc1)c1c(N)n(Cc2ccccc2)c(=O)[nH]c1=O (stereo not drawn)	-1	-7	3029	·	0	-3
O=C(NCC(=O)N1CCN(S(=O)(=O)c2ccc3c(c2)OCCO3)CC1)c1ccccc1Cl	1	2	6259	0	0	-4
COc1ccc(C(=O)CSc2nnc(CCc3ccccc3)n2-c2ccccc2)cc1	-4	-4	24111*	1	-2	-1
Cc1ccc(NC2=CC(=O)C(=O)c3ccccc32)cc1	-5	4	16510*	1	-1	-2
CN1CCN(S(=O)(=O)c2ccc(-c3ccccc3)cc2)CC1	3	-7	22073*	0	1	2
O=C(c1ccccc1)c1nc2ccccc2n(CCCn2c(=O)c(C(=O)c3ccccc3)nc3ccccc32)c1=O	0	-1	16402*	-1	1	6
O=C(NCc1cccc(Cl)c1)c1ccc2c(c1)OCO2	0	3	21016*	0	?	1

Screens (PubChem)
